Reference: PubChem BioAssay (NCATS)
Results filed as inconclusive are left out. Entries that show only a call come without a potency. The source made the active and inactive calls. Unless noted, calls follow the shape of the dose curve; as a rule, active = well fitted curve in the direction sought with a large enough effect; inconclusive = small, poorly fitted or top-dose-only effect, or another doubt; inactive = no such curve, though single readings can be large; an effect the other way counts as inactive or inconclusive.

Legend:
[1] = qHTS Assay for Identification of Small Molecule Inducers of Hypoxia Response (AID 2120; active = well fitted curve in the direction sought with a large enough effect in the signal ratio, with a control signal flat, not every such curve was filed as active; the % refers to the signal ratio)
Text: NIH Chemical Genomics Center [NCGC]
NIH Molecular Libraries Screening Centers Network [MLSCN]
National Institutes of Environmental Health Sciences [NIEHS]
National Toxicology Program [NTP]
Hypoxia-inducible factor-1 (HIF-1) is the major hypoxia-regulated transcription factor that controls cellular responses to low oxygen concentration. HIF-1 is composed of two subunits: hypoxia responsive HIF-1a and constitutively expressed HIF-1b, which is also known as aryl hydrocarbon receptor nuclear translocator. During hypoxic conditions, HIF-1a heterodimerizes with HIF-1b and translocates into the nucleus where the HIF-1 complex binds to the hypoxia-response element (HRE) and activates expression of target genes such as VEGF (vascular endothelial growth factor). The HIF-1 pathway is essential to normal growth and development, and is involved in the pathophysiology of cancer, inflammation, and ischemia.
Using a beta-lactamase reporter-gene under control of the hypoxia response element, a cell-based assay [CellSensor(TM) HRE-bla ME-180 developed by Invitrogen Corp.] was used to measure hypoxia-induced signaling. Library compounds were measured for their ability to induce the reporter gene activity. Compounds were screened in a titration series in 1536-well format. The inducers were identified based on the AC50 values derived from the screening data.
NCGC Assay Protocol Summary
2500 cells/5uL in Opti-MEM medium containing 0.5% dialyzed FBS, 0.1 mM NEAA, 1 mM sodium pyruvate and 10 mM HEPES was dispensed into 1536-well plates and cells were cultured at 37 degrees Celsius for 4-5 hours and then 23 nL of compounds or DMSO were delivered to each well using a pin tool. The plates were incubated at 37 degrees Celsius for 17 hours. 1 uL of CCF4-dye mixture was added to each well. After incubated at room temperature for 2.5 hours the plates were measured on an EnVision plate reader at Excitation 405nm, Emission1=460nm and Emission 2=530nm. The %Activity was determined from the ratio of 460nm/530nm.

[2] = biological target: Ferritin light chain (Equus caballus) (UniProt P02791); assay: qHTS Validation Assay for Identification of Novel General Anesthetics (AID 2323); also: series mostly up to about 77 µM
Sequence of Ferritin light chain (Equus caballus) (P02791 2-175 limits assumed): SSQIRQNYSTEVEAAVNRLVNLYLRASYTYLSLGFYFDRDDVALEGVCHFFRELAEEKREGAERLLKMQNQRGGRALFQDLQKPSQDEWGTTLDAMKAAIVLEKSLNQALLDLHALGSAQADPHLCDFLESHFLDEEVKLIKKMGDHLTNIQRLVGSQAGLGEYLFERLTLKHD
How it was run: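 10 uM horse-spleen apoferritin + 1-AMA (50% saturated, PBS); cpd pin-transferred, 10 min RT. Ex 380/Em 535 nm endpoint. Activity normalized between free 1-AMA and 1-AMA/apoferritin; 4-parameter Hill fit of concentration-response.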

[3] = biological target: ATP-dependent DNA helicase Q1 (Homo sapiens) (UniProt P46063); assay: qHTS Validation Assay for Inhibitors of RecQ-Like Dna Helicase 1 (RECQ1) (AID 2353)
Sequence of ATP-dependent DNA helicase Q1 (Homo sapiens) (P46063 whole entry, looked up): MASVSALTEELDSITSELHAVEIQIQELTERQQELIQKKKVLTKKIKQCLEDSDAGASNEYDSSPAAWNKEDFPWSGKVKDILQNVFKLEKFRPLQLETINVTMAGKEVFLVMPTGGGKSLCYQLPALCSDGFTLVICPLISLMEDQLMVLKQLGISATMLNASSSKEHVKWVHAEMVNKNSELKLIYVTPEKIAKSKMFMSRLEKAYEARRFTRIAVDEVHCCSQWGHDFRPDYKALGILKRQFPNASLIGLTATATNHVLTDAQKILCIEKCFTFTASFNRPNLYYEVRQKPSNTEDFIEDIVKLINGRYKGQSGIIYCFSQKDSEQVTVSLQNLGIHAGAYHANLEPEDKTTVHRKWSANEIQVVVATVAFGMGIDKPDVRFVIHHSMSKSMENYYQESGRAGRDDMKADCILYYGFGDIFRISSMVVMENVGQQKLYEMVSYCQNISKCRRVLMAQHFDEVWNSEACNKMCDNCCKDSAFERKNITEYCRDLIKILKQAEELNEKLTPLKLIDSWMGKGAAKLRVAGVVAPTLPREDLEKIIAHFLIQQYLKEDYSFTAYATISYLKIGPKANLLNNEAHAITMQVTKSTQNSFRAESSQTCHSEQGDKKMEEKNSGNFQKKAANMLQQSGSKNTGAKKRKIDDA
How it was run: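 RECQ1T1 50 nM; forked duplex (20 bp + 30-nt ss tails) 200 nM, ATP 2 mM final; pH 8.0, 2 mM MgCl2, 2.5 ug/ml poly(dI-dC); 15 min compound preincubation; discontinuous kinetic read over 2 h at RT.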

[4] = Cytometric Cell-Based qHTS for Inhibitors of the mTORC1 Signaling Pathway in MEF (Tsc2-/-, p53-/-) Cells (AID 2660);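 also: Tsc2 and p53 null MEFs carrying empty vector with compound for 24 h; percent of cells above a phospho-rpS6 to PI ratio cutoff in each well; series mostly up to about 38 µM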
How it was run: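 Cells are plated, treated with compound for 24 hrs at 37 degree Celsius, then fixed, blocked and immunostained for phospho-rpS6 Ser235/236. Propidium iodide counterstain follows. Per-well % positive cells is derived from the PI-normalized phospho-S6 signal.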

[5] = High Content Imaging Cell-Based qHTS for Inhibitors of the mTORC1 Signaling Pathway in MEF Cells (AID 2667); also: potency is read from the fitted curve at half-maximal effect
How it was run: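 Read-out is the share of phospho-rpS6-positive cells per well, from Hoechst-normalized Alexa-488 Ser235/236 staining imaged on IN Cell. Cells: WT Tsc2-expressing Tsc2-/-, p53-/- MEFs exposed to compound for 24 hrs.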

[6] = Cytometry Cell-Based qHTS for Inhibitors of the mTORC1 Signaling Pathway in MEF cells (AID 2668); also: potency is read from the fitted curve at half-maximal effect
How it was run: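 Read-out: phospho-rpS6 Ser235/236 immunofluorescence normalized to propidium iodide intensity, scored as % active cells against a rapamycin (7.5 nM) threshold. Cells: Tsc2-/-, p53-/- MEFs stably expressing WT Tsc2, compound-treated 24 hrs at 37 degree Celsius.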

[7] = Validation screen for small molecules that induce DNA re-replication in MCF 10A normal breast cells (AID 463097); also: nearly all actives have a fitted effect of over 60% in size
How it was run: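 250 MCF 10A cells/well; compound pin-transferred; 48 hr, 37 C, 5% CO2; Hoechst 40 min; imaged 405/500-530 nm. Hits = more high-intensity nuclei.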

[8] = biological target: Ubiquitin carboxyl-terminal hydrolase 2 (Homo sapiens) (UniProt O75604); assay: qHTS Validation Assay for Inhibitors of Ubiquitin-specific Protease USP2a Using CHOP2 as the Reporter (AID 463106)
Sequence of Ubiquitin carboxyl-terminal hydrolase 2 (Homo sapiens) (O75604 whole entry, looked up): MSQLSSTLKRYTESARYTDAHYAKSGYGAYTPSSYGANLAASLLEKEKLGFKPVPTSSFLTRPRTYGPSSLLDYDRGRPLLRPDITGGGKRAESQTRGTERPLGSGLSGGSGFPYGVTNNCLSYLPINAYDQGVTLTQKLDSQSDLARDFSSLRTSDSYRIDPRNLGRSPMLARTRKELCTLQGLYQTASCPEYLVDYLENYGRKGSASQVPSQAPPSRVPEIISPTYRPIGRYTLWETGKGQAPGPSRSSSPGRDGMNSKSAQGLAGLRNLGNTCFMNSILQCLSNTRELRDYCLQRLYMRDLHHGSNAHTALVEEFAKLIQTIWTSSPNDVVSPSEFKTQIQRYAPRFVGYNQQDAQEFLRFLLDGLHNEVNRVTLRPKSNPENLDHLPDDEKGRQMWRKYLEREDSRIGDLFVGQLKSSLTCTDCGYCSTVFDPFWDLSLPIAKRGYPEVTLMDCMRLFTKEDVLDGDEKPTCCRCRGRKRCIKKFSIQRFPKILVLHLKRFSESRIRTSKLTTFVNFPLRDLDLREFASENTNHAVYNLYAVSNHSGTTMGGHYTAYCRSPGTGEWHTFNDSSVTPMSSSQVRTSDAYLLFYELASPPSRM
How it was run: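 Fluorescence read-out at Ex 485nm/Em 531nm after 60min RT, following addition of 25nM Ub-CHOP2 plus 25nM reporter substrate to USP2 core (10nM) pretreated 30min with compound. Data normalized to NEM full inhibition; concentration-response curves fitted.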

[9] = biological target: DNA polymerase III PolC-type (Bacillus subtilis (strain 168)) (UniProt P13267); assay: qHTS Validation Assay for the Inhibitors of DNA Replication in Gram-Positive Bacteria (AID 485295); also: potency is read from the fitted curve at half-maximal effect
Sequence of DNA polymerase III PolC-type (Bacillus subtilis (strain 168)) (P13267 whole entry, looked up): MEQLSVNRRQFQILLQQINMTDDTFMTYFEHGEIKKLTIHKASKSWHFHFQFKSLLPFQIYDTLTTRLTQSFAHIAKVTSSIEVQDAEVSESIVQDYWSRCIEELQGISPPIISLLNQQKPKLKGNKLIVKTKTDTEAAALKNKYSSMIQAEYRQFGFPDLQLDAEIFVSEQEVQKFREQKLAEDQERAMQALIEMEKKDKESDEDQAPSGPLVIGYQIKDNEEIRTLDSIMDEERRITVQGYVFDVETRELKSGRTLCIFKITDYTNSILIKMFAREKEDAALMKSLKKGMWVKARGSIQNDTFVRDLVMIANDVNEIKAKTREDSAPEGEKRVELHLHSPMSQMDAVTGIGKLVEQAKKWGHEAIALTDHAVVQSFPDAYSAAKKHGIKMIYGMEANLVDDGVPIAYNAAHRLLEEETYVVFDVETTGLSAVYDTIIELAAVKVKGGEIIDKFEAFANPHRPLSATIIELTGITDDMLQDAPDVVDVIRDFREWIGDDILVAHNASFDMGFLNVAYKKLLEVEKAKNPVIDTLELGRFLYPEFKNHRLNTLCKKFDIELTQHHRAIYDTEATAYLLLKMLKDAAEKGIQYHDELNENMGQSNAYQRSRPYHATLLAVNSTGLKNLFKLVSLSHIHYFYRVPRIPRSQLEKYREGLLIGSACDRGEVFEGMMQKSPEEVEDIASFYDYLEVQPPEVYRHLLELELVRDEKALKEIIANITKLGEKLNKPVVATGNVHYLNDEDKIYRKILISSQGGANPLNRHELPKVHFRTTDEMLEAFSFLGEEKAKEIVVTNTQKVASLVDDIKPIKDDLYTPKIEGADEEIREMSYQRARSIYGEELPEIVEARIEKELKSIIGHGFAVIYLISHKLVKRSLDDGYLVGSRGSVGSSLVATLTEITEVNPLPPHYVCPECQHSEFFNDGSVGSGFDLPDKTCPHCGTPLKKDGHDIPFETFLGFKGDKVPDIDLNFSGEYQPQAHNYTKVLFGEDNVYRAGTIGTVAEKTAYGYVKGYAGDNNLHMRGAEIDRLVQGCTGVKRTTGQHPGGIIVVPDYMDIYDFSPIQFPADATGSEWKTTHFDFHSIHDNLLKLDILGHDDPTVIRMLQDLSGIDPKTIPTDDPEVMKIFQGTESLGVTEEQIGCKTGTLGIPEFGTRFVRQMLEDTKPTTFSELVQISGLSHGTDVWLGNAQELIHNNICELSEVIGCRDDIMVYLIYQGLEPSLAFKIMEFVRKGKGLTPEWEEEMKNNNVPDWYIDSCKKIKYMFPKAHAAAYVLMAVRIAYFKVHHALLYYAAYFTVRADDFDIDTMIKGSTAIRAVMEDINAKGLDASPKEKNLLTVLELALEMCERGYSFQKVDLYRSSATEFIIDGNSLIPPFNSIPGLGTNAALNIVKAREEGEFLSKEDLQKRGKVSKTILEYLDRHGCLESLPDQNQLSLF
How it was run: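 PicoGreen fluorescence (ex 480–485/em 535–540 nm) reports dsDNA synthesized on ssM13Gori template with dNTPs/NTPs. Enzyme: holoenzyme rebuilt from purified PolC, beta subunit, SSB and primase. Compound preincubated before substrate addition; RT throughout.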

[10] = biological target: RecQ-like DNA helicase BLM (Homo sapiens) (UniProt P54132); assay: qHTS Validation Assay for Inhibitors of Bloom's syndrome helicase (BLM) (AID 2364)
Sequence of RecQ-like DNA helicase BLM (Homo sapiens) (P54132 whole entry, looked up): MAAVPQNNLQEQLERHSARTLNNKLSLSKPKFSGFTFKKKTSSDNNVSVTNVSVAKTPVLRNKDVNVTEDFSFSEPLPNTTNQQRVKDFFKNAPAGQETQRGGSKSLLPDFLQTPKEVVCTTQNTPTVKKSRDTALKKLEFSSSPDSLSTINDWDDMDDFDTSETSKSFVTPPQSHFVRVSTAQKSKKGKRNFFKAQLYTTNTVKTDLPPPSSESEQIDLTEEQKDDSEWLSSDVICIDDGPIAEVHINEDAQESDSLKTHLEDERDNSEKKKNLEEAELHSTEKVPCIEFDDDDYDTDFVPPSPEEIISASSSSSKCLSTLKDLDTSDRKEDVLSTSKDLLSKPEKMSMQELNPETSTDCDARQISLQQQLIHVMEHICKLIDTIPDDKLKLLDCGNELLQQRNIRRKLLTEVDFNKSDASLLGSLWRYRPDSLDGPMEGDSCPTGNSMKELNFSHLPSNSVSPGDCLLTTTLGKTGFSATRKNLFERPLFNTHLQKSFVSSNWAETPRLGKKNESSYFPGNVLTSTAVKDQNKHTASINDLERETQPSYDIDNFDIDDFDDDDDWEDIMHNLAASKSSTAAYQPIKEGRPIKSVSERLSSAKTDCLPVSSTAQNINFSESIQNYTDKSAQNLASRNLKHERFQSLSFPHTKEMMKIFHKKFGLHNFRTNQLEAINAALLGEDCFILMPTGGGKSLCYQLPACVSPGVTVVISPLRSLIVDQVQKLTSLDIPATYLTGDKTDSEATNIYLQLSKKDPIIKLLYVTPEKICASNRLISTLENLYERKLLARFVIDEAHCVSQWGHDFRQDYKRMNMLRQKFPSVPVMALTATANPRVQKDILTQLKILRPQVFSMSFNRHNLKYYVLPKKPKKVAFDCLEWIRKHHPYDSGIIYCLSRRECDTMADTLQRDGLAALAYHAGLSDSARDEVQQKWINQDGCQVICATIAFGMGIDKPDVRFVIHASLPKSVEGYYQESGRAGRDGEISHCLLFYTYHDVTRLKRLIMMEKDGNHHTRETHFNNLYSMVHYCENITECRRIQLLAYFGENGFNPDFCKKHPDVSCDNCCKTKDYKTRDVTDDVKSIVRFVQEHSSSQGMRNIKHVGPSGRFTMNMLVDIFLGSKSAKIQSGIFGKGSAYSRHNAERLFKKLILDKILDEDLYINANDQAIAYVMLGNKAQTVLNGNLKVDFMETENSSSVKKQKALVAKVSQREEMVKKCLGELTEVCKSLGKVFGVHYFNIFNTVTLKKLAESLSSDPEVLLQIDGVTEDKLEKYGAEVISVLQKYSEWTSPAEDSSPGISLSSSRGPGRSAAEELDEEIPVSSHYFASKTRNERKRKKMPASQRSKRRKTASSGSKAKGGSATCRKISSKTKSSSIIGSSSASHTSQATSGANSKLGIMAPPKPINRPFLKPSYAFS
How it was run: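 50 nM BLM preincubated 15 min at room temperature with compound in pH 8.0 Tris buffer containing 2.5 ug/ml poly(dI-dC); started with 200 nM TAMRA/BHQ-2 forked duplex and 2 mM ATP (final). Unwinding read as TAMRA fluorescence increase, two reads 2 h apart.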

Row | SMILES | outcome [1] | outcome [2] | outcome [3] | outcome [4] | Potency [5] | Potency [6] | outcome [7] | outcome [8] | Potency [9] | outcome [10]
1 | CC(=O)Oc1ccc(C(c2ccc(OC(C)=O)cc2)c2ccccn2)cc1 | inactive |  |  |  |  |  |  |  |  | 
2 | N[C@@H](Cc1cnc[nH]1)C(=O)O |  | inactive | inactive | inactive | inactive | inactive | inactive | inactive | inactive | 
3 | CC(=O)O[C@H]1C[C@@H]2CC[C@@H]3[C@H](CC[C@@]4(C)[C@H]3C[C@H]([N+]3(C)CCCCC3)[C@@H]4OC(C)=O)[C@@]2(C)C[C@@H]1[N+]1(C)CCCCC1 |  |  |  |  | inactive | inactive |  | inactive | inactive | 
4 | CC1(C)CCC(NC(=O)[C@@H](N)CCC(=O)O)CC1 |  | inactive | inactive | inactive | inactive | inactive | inactive | inactive | inactive | 
5 | CNCCC(Oc1ccccc1C)c1ccccc1 (stereo not given) |  | inactive | inactive | inactive | inactive | inactive | inactive | inactive | inactive | 
6 | COC1=CC(=O)C[C@@H](C)[C@]12Oc1c(Cl)c(OC)cc(OC)c1C2=O | inactive |  |  |  |  |  |  |  |  | 
7 | COc1cc(-c2ccc(=O)[nH]n2)ccc1OC(F)F |  | inactive | inactive |  |  |  | inactive |  |  | 
8 | O=C(O)c1cc2cc(Cc3cccnc3)ccc2o1 |  | inactive | inactive | inactive | inactive | inactive | inactive | inactive | inactive | 
9 | CC(C)NC[C@@H](O)COc1cccc2ccccc12 |  | inactive | inactive |  |  |  | inactive |  |  | inactive
10 | C[N+]1(CCCCC[N+]2(C)CCCC2)CCCC1 |  | inactive | inactive | inactive | inactive | inactive | inactive | inactive | inactive | 
11 | COC(=O)[C@H]1[C@H]2C[C@H]3c4[nH]c5ccccc5c4CCN3C[C@H]2CC[C@@H]1O |  | inactive | inactive | inactive | inactive | inactive | inactive | inactive | inactive | 
12 | COc1cc(NS(C)(=O)=O)ccc1Nc1c2ccccc2nc2ccccc12 |  | inactive |  |  | 3.69 µM (active) | 0.521 µM (active) |  | inactive |  | 
13 | CC[C@H](C)C(=O)O[C@H]1CCC=C2C=C[C@H](C)[C@H](CC[C@@H]3C[C@@H](O)CC(=O)O3)[C@H]21 |  |  |  | inactive |  |  |  | inactive | inactive | 
14 | O=C(O)CCCCC(=O)O | inactive |  |  |  |  |  |  |  |  | 
15 | CC(=O)O[C@]1(C(C)=O)CC[C@H]2[C@@H]3C[C@H](C)C4=CC(=O)CC[C@]4(C)[C@H]3CC[C@@]21C | inactive |  |  |  |  |  |  |  |  | 
16 | Oc1ccc(O)cc1 |  | inactive | inactive |  | inactive |  |  | inactive | 5.32 µM (active) | 
17 | CCCC1O[C@@H]2C[C@H]3[C@@H]4CCC5=CC(=O)C=C[C@]5(C)[C@H]4[C@@H](O)C[C@]3(C)[C@]2(C(=O)CO)O1 (stereo not given in full) |  |  |  | inactive | inactive | inactive |  | inactive | inactive | 
18 | CC(C)C[C@H]1C(=O)N2CCC[C@H]2[C@]2(O)O[C@](NC(=O)[C@@H]3C=C4c5cccc6[nH]c(Br)c(c56)C[C@H]4N(C)C3)(C(C)C)C(=O)N12 |  |  |  | inactive | inactive |  |  | inactive | inactive | 
19 | CNCCC=C1c2ccccc2CCc2ccccc21 |  |  | inactive |  |  |  | inactive | inactive | inactive | inactive

Row | SMILES | outcome [1] | outcome [2] | outcome [3] | outcome [4] | Potency [5] | Potency [6] | outcome [7] | outcome [8] | Potency [9] | outcome [10]
20 | C[C@@H]1C(=O)NC2=Nc3cccc(Cl)c3CN21 |  | inactive | inactive | inactive | inactive | inactive | inactive | inactive | inactive | 
21 | COc1cc2c(cc1O)CC[C@@H]1[C@@H]2CC[C@]2(C)[C@@H](O)CC[C@@H]12 |  |  |  | inactive | inactive |  |  | inactive | inactive | 
22 | CCCCCCc1ccc(O)cc1O | inactive |  |  |  |  |  |  |  |  | 
23 | CC(O)C(=O)O (stereo not given) | inactive |  |  |  |  |  |  |  |  | 
24 | C=CCc1ccc(O)c(OC)c1 | inactive |  |  |  |  |  |  |  |  | 
25 | O=C1CCC(c2ccc(-n3ccnc3)cc2)=NN1 |  | inactive | inactive | inactive | inactive | inactive | inactive | inactive | inactive | inactive
26 | Nc1ccc(C(=O)O)cc1 | inactive |  |  |  |  |  |  |  |  | 
27 | Nc1cc(Cl)c(NC2=NCCN2)c(Cl)c1 |  | inactive | inactive | inactive | inactive | inactive | inactive | inactive | inactive | 
28 | C[C@]12CC[C@@H]3c4ccc(O)cc4CC[C@H]3[C@@H]1CC[C@@H]2O |  | inactive | inactive | inactive | inactive | inactive | inactive | inactive | inactive | 
29 | O=c1ccc2ccccc2o1 | inactive |  |  |  |  |  |  |  |  | 
30 | CN1C2CCC1CC(OC(=O)c1c[nH]c3ccccc13)C2 (stereo not given) |  | inactive | inactive | inactive |  |  | inactive | inactive | inactive | inactive
31 | CC(C)COC(=O)OCN1C(=O)CN(CCN2CC(=O)N(COC(=O)OCC(C)C)C(=O)C2)CC1=O |  |  | inactive | inactive | inactive | inactive | inactive | inactive | inactive | inactive
32 | C1CCc2nnnn2CC1 |  | inactive | inactive | inactive | inactive | inactive | inactive | inactive | inactive | 
33 | N[C@H](CO)C(=O)O |  | inactive | inactive | inactive | inactive | inactive | inactive | inactive | inactive | 
34 | CCC(NC(C)C)C(O)c1ccc(O)c(O)c1 (stereo not given) |  | inactive | inactive | inactive | inactive | inactive | inactive | inactive | inactive | 
35 | CC(CCc1ccccc1)NCC(O)c1ccc(O)c(C(N)=O)c1 (stereo not given) |  | inactive | inactive | inactive | inactive | inactive | inactive | inactive | inactive | inactive
36 | CN=C(NC#N)Nc1ccc(C2=NNC(=O)CC2C)cc1 (stereo not given) |  | inactive | inactive |  |  |  | inactive |  |  | 
37 | CCCn1c(=O)[nH]c(=O)c2[nH]cnc21 |  | inactive | inactive | inactive | inactive | inactive | inactive | inactive | inactive | 
